The experiment in a line: anti-His antibody binders, primary screen, artefact control for SMM control protein annotation, biochemical, small-molecule microarray, 635 nm fluorescence (AID 1128).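 Further: score merges feature fluorescence with signal-to-noise for each printed compound spot.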 As to conditions: anti-His Alexa647 antibody binding, higher = more signal.
For the compound `C=CCOC(=O)[C@H]1[C@@H]2C(=O)O[C@@H](c3ccccc3)[C@@H](c3ccccc3)N2[C@@H](c2ccc(OCCOC(=O)[C@H]3C[C@H]4C(=O)N[C@@H](CC(C)C)C(=O)N4[C@H]3c3ccc(O)cc3)cc2)[C@]12C(=O)Nc1ccccc12`, the composite z-score turned out to be 0.1. `CCOC(=O)C1=C[C@@H](C(C)(C)C)N(S(=O)(=O)c2ccc(C)cc2)[C@H]1c1ccc(C#N)cc1` returned a composite z-score of 1.16.

For `C=CCOC(=O)[C@@H]1[C@H]2C(=O)O[C@H](c3ccccc3)[C@H](c3ccccc3)N2[C@H](c2ccc(OCCOC(=O)[C@H]3C[C@H]4C(=O)N[C@@H](CCCCN(C)C)C(=O)N4[C@H]3c3ccc(O)cc3)cc2)[C@@]12C(=O)Nc1ccc(I)cc12`, the composite z-score is 1.2. Regarding `COC(=O)[C@H](Cc1ccc(O)cc1)N[C@@H](/C=C/C1CC1)[C@H](O)Cc1ccccc1`, the composite z-score was 0.257. The value for `O=C(NCC(O)CO)C1N=C(c2ccc(OCCCO)cc2)N(c2ccccc2)O1` (centres undefined) was 0.703; that for `CCCc1cc2c(n1CCc1ccc(Cl)cc1)C(C)C1CN(C(=O)c3ccccc3)C(C)(C(=O)OC)C21` (centres undefined) was 1.6. Compound `CC(C)(C)OC(=O)CC[C@]1(C(=O)NCC(O)CO)N=C(c2ccc(OCCCO)cc2)O[C@H]1c1ccccc1N=[N+]=[N-]` (some centres undefined) showed a composite z-score of 2.42. On to `COc1ccc([Si](C)(C)[C@H]2[C@H](CC(=O)N3CCC[C@H]3CO)O[C@@]3(C(=O)N(Cc4ccc(N5CCCCC5=O)cc4)c4ccccc43)[C@@H]2C)cc1`, for which the composite z-score turned out to be 0.952. Next, `CN1C(=O)[C@@H]2[C@@H](CC(COc3ccccc3)=C3[C@@H](CCc4ccccc4)OB(O)C[C@@H]32)C1=O`: -0.526.

These data come from PubChem BioAssay.
